Eight compounds from PubChem BioAssay (NCI) can be followed below.

This assay is described as follows: NCI Yeast Anticancer Drug Screen. Data for the wt1 strain (AID 149).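 Note: 0% = growth of vehicle-treated wt1 cultures.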 Particulars: S. cerevisiae wt1 strain (SPY 50644) growth inhibition, stronger effect = higher value. As for the experimental part: Growth inhibition of yeast strains with defined genetic alterations is measured as a screen for potential anti-cancer activity. Selected strains with alterations in DNA damage repair or cell cycle control were exposed to compounds and growth inhibition was measured relative to vehicle treated controls. The strain used in this assay is wt1

Compounds without any hit were thinned out: in the full panel of roughly 79,000, 15% have a hit. Unmarked numbers belong to inactive results. The source made the active and inactive calls. Cut-off read from the data, not from the text of the source: active = growth inhibition above about 70%; inactive = the rest.

For the compound `COc1ccc(/C(=N/O)c2ccccc2C2=Nc3ccccc3C(NCc3ccccc3)O2)cc1C` (stereo not given), the growth inhibition is -1% (at 1.2 µM); -2% (at 3.7 µM); 1% (at 11.0 µM); 17% (at 33.0 µM); 89% (active) (at 100.0 µM).
As to `COc1ccc2nc3cccc([N+](=O)[O-])c3c(NCCCO)c2c1`, the growth inhibition is, setting by setting: (at 1.2 µM) 15%; (at 3.7 µM) 62%; (at 11.0 µM) 94% (active); (at 33.0 µM) 97% (active); (at 100.0 µM) 97% (active).
In the case of `S=c1[nH]nc(Cc2ccccc2)c(=S)[nH]1`, the growth inhibition is -47% (at 1.2 µM); -14% (at 3.7 µM); 30% (at 11.0 µM); 92% (active) (at 33.0 µM); 97% (active) (at 100.0 µM).
Take `Cc1ccc2c(/C=C/c3ccc(N(C)C)cc3)ccnc2c1C`: the growth inhibition runs as follows: (at 1.2 µM) -44%; (at 3.7 µM) -45%; (at 11.0 µM) -44%; (at 33.0 µM) -39%; (at 100.0 µM) 59%.
Regarding `CC(=O)O/N=C/c1c2ccccc2cc2ccccc12`, the growth inhibition was -1% (at 1.2 µM); 2% (at 3.7 µM); 0% (at 11.0 µM); 3% (at 33.0 µM); 10% (at 100.0 µM).
`CC1(C)CC(=O)C(C(CC(c2ccccc2)c2cc3c(cc2O)OCO3)C2=C(O)CC(C)(C)CC2=O)=C(O)C1` (stereo not given): the growth inhibition is -84% (at 1.2 µM); -3% (at 3.7 µM); 22% (at 11.0 µM); 75% (active) (at 33.0 µM); 85% (active) (at 100.0 µM).
For the compound `CNC(=O)OCc1c(COC(=O)NC)c(C)n(-c2ccc(Cl)c(Cl)c2)c1C`, the growth inhibition is -51% (at 1.2 µM); -53% (at 3.7 µM); -54% (at 11.0 µM); 97% (active) (at 33.0 µM); 99% (active) (at 100.0 µM).
For `CCOC(=O)C1=C(C)NC(C)=C(C(=O)OCC)C1c1cccc([N+](=O)[O-])c1` the same measures were -53%, -41%, -22%, 37% and 88% (active).
